Test results reported in the supplement of paper PMC6555819.

Experiments:
Test in all cases: PBM binding z-score (relative to random genomic background probes); higher = stronger binding; sequences stand for … in GC…GCGATTGACAGCGTAGAATGAAGG
[1] = tested on: PPARg:RXRa DBDmut IVT, anti-RXR (DBD mutation: RXRa K156A/R161A, NR concentration 270 nM, RXRa partner concentration 90 nM)
In short: (§1)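 Each nuclear receptor dimer, without ligand, was incubated for 1 h on custom Agilent 4×180K protein-binding microarrays. Binding was detected with antibodies against each partner (one per run), and scanned fluorescence was regression-normalized. The binding z-scores are referenced to random human genomic background probes.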

[2] = tested on: PPARg:RXRa IVT, anti-PPARg (NR concentration 270 nM, RXRa partner concentration 90 nM)
In short: as §1

[3] = tested on: PPARg DBDmut:RXRa IVT, anti-PPARg (DBD mutation: PPARg1 K132A/R137A, NR concentration 270 nM, RXRa partner concentration 90 nM)
In short: as §1

[4] = tested on: PPARg DBDmut IVT, anti-PPARg (DBD mutation: PPARg1 K132A/R137A, NR concentration 270 nM)
In short: as §1

[5] = tested on: PPARg homodimer (NR concentration 180 nM)
In short: as §1

[6] = tested on: PXR:RXRa (NR concentration 270 nM, RXRa partner concentration 90 nM)
In short: as §1

[7] = tested on: PXR homodimer (NR concentration 270 nM)
In short: as §1

[8] = tested on: RARa:RXR (NR concentration 270 nM, RXRa partner concentration 90 nM)
In short: as §1

[9] = tested on: RARa homodimer (NR concentration 270 nM)
In short: as §1

[10] = tested on: RARb:RXRa (NR concentration 270 nM, RXRa partner concentration 90 nM)
In short: as §1

| Sequence | PBM binding z-score [1] | PBM binding z-score [2] | PBM binding z-score [3] | PBM binding z-score [4] | PBM binding z-score [5] | PBM binding z-score [6] | PBM binding z-score [7] | PBM binding z-score [8] | PBM binding z-score [9] | PBM binding z-score [10] |
| --- | --- | --- | --- | --- | --- | --- | --- | --- | --- | --- |
| CGTCCAAGGTCAGAGAGGTCTGTGAATGCCGAGT | 2.15 | 2.25 | -0.507 | -0.56 | 2.09 | 2.96 | 1.23 | 3.24 | 0.529 | 4.49 |
| TCGAGAAGGTTACCAATGGGGCATTCAGCTTTCT | 1.39 | 0.663 | -1.15 | -0.173 | 0.132 | 0.773 | -1 | 1.49 | -0.803 | 2.26 |
| TCAGACAGGTGACGGTAACTCAGGTACGCAGTCG | 2.24 | 1.37 | 0.209 | 0.0566 | 0.126 | 0.109 | -0.211 | 0.171 | 0.103 | 0.885 |
| AGAACGAGGGCAATGAGTTGATAGCGCGGGTGGC | 3.57 | 2.39 | 0.0277 | -0.898 | -0.335 | 1.62 | 4.62 | -0.0907 | -1.01 | 1.96 |
| TCTAGTTGGTCACCGAGGTCACACACGACGGGTA | 2.51 | 4.29 | 1.31 | 2.33 | 3.73 | 5.31 | 2.5 | 5.61 | 1.78 | 3.92 |
| ATCTGTAGGTAAAGTTCAGTGAAAGATCGATAGA | 1.48 | 2.2 | 1.04 | 0.902 | 1.06 | 1.41 | 1.84 | 0.99 | 0.559 | 2.53 |
| ATCTCTAGGTAACAAGTACAGTGAAAGAGAGGAC | 2.78 | 2.91 | 1.63 | 0.83 | 0.76 | 0.221 | 0.657 | 0.485 | 1.28 | 0.624 |
| TTACCAAGGTGAAAGGTCGTTGGTGCACGCCTTG | 3.18 | 5.34 | 0.205 | 0.977 | 2.46 | 4.31 | 0.449 | 6.09 | -0.639 | 3.31 |
| ACAGACAGGTGATGAAGGCAACTCAGGCTATCAT | -0.272 | -0.316 | 0.175 | -1.07 | -0.119 | -0.469 | -0.142 | 0.0224 | 0.0844 | 0.0179 |
| CTCGAAAGGTCGGGTGAGGTGAGTATACGGATAA | 0.384 | 1.74 | 0.713 | 0.324 | 1.4 | 3.82 | 0.334 | 3.01 | 0.691 | 3.52 |
| ATCTCTAGGTAAGAGTTCAGTGAATCCCGAGGAT | 1.35 | 2.7 | 0.769 | 1.17 | 1.09 | 2.32 | 2.16 | 0.952 | 0.264 | 1.96 |
| TCTATTGGTTGAAGGGCAACCGACGAGTCCGTTT | 1.93 | 0.82 | 0.765 | 0.266 | 1.09 | 0.725 | 0.614 | 0.74 | 0.718 | 1.55 |
| TAGCCTAGGTCAGCTCGGGCCAGTATACGCTATA | 1.01 | 1.73 | -1.19 | -1.03 | 0.105 | 1.77 | -0.949 | 1.39 | -0.994 | 3.65 |
| TCGAGTAGGTTGGTCGGGGCATTCAGCCAACATA | 0.51 | -0.219 | -0.384 | -1.1 | -0.0818 | 0.102 | -0.155 | 0.0862 | -0.932 | 0.117 |
| CCTTACGGGTAAAGGTTATAGCACGGGTGGTACG | -0.138 | 1.7 | -0.079 | -0.348 | 1.08 | 1.1 | 0.1 | 2.04 | 0.398 | 1.82 |
| CCGAGTAGGTTATGGGGCACTCAGGCAACGGTGA | 3.14 | 3.7 | -0.555 | -0.9 | 0.446 | -0.0743 | -0.0972 | 0.214 | -0.134 | 1.15 |
| ATCGAAAGGTCGACGAGGGGAGTATACACCGTTT | 0.481 | 1.64 | 1.34 | 0.0319 | 1.49 | 2.39 | 0.488 | 3.37 | 0.328 | 3.74 |
| ATACCAAGGTGATCGTGAGGTCGTCGATACTAAC | 0.722 | 1.25 | 0.727 | 0.964 | 0.798 | 2.36 | 0.524 | 1.84 | 0.592 | 1.3 |
| CGTCCAAGGTCAGCAGGTCAGTAAAAGCGACGTG | 2.72 | 3.62 | 0.159 | -0.726 | 3.33 | 3.43 | 0.607 | 4.46 | 0.549 | 5.51 |
| GGAACGTGGGCATTCGAGTTGATAGCATGGCGAT | -0.654 | -0.803 | -0.387 | -0.8 | -0.877 | -0.129 | -0.516 | -0.333 | -0.773 | -0.433 |

| Sequence | PBM binding z-score [1] | PBM binding z-score [2] | PBM binding z-score [3] | PBM binding z-score [4] | PBM binding z-score [5] | PBM binding z-score [6] | PBM binding z-score [7] | PBM binding z-score [8] | PBM binding z-score [9] | PBM binding z-score [10] |
| --- | --- | --- | --- | --- | --- | --- | --- | --- | --- | --- |
| CCTACTGGACCAAAAAGGTCATTGATGCCGATAA | 1.82 | 2.46 | -0.0112 | -0.226 | 4.04 | 4.77 | 2.35 | 5.09 | 3.15 | 3.96 |
| TAGCCTAGGTCATGCGGGCCAGTTTAGTGTCGGC | 2.01 | 2.55 | -0.215 | -0.754 | 0.303 | 1.59 | -0.464 | 2.22 | -0.83 | 3.45 |
| CCTACTGGGCCAAATGTCATTGATTCCAATGCTC | 4.77 | 4.36 | 0.17 | 0.471 | 0.28 | -0.184 | -0.329 | 0.0171 | -0.233 | 0.654 |
| AGAATGAGGTTATTAAGATCAGGCAATTGCGGTC | 2.95 | 2.56 | 0.272 | 0.448 | 0.366 | 1.2 | 0.322 | 1.47 | 0.167 | 1.33 |
| AGAATGAGGTTAAGATAAGGGAAACAGAATACAT | 2.37 | 2.34 | 1.82 | 1.35 | 1.38 | 1.12 | 0.744 | 1.8 | 1.27 | 1.83 |
| CAAACTAGGTCAACAGGTCAAAGTCCGCTTCCCG | 8.61 | 8.71 | 4.74 | 3.76 | 4.14 | 4.32 | 1.23 | 5.98 | 3.05 | 4.81 |
| ATCTCTAGGTAAAGTTAAGTGAAAGATCGATAGA | 2.61 | 1.99 | 0.949 | 2.08 | 0.251 | -0.00139 | 0.451 | 0.249 | 0.961 | 0.312 |
| CCTACTGGGCCATTCAGAGGTCATTGGTCATATG | 3.85 | 4.26 | -0.0478 | 0.266 | 1.61 | 4.57 | 2.34 | 4.46 | 0.727 | 3.03 |
| CGAACTCGGTCATTGACAGGACAGTGAATAGTAA | 2.98 | 2.26 | -0.213 | -0.299 | 0.0566 | 0.137 | -0.233 | 0.436 | -0.219 | 2.14 |
| CTTCAAAGTTCAACTAAGGTAACGTAAAGCACGC | 0.299 | 1.44 | 1.35 | 1.17 | 3.47 | 5.58 | 4.16 | 4.32 | 2.15 | 5.19 |
| CCTAGCAGGCCAGGGTCACACAAGCATTTCGCTT | 0.592 | 1.47 | -0.955 | -1.08 | 1.19 | 3.43 | -0.631 | 4.06 | 0.145 | 2.9 |
| AATACAGGATCATCGTAGGCCAGAGTACGCACAG | -0.0409 | 0.414 | 0.728 | 0.381 | 0.342 | 0.111 | 0.257 | 0.723 | 0.87 | 0.16 |
| CCTACTGGGGCAAAGGTTACCATACTCAGTACGA | 5.92 | 7.16 | 3.64 | 1.43 | 4.58 | 2.6 | -0.144 | 4.19 | -0.0268 | 2.6 |
| TCGAGTAGGTTACCAAGGGGGCATTCAGCTTTCT | 3.32 | 4.07 | 4.92 | 5.1 | 1.17 | 2.98 | 0.477 | 2.6 | -0.167 | 1.98 |
| CCTACTTGGCCATCAGGTCATTGATATCAACGTT | 1.33 | 1.93 | 0.603 | 0.617 | 1.82 | 1.95 | 1.62 | 2.17 | 1.76 | 2.19 |
| ACTCTGAGGACAAAGGTCAGAGCTACGCCAGTGA | 1.18 | 4.01 | 0.601 | 0.00649 | 3.26 | 3.74 | 0.395 | 5.19 | 0.924 | 4.47 |
| ACTATTAGTTGAGACGAGGGCAACCGTTAGGTTG | 0.0606 | 0.467 | 0.0213 | 0.173 | 0.552 | 1.36 | 0.226 | 0.588 | -0.132 | 1.1 |
| ATATCTAGGTTACATCCGGGTCATTCAGGCTATG | 7.39 | 7.41 | 3.31 | 3.16 | 2.49 | 3.62 | 3.73 | 3.4 | 1.99 | 2.63 |
| ACTATTAGTTGAGACGAGGGCAACCCATAGGTTG | 0.0223 | 0.455 | 0.5 | 0.77 | 0.831 | 1.31 | 0.412 | 0.966 | 0.536 | 1.07 |
| ACTAGCAGGCCAAGTGTCACTCAAGATTAGTCCG | 1.36 | 1.14 | -0.753 | -0.466 | -0.0608 | -0.239 | -0.525 | 0.0332 | -0.483 | 0.887 |
